# Reference: PubChem BioAssay AID488969 (Vanderbilt High Throughput Screening Facility, 2010)
# Over roughly 110,000 compounds, “z-score” has its median near -0.1; the highest 2% begin near 2. The sample holds the highest values, similar compounds and a random draw of the others, so the mix is not that of the screen. Calls of active or inactive are those of the source.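 How the source made its calls: active means z-score in the third read window above 3 or below -3; inactive means the rest.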
# Biological target: Metabotropic glutamate receptor 8 (Rattus norvegicus) (UniProt P70579)
# Experiment: mGluR8 Gi/Go-coupled signaling modulation – cell-based, rat, thallium flux, HTS, primary screen (AID 488969)
# Conditions: HEK293 rat mGluR8, GIRK (G protein-gated inwardly rectifying potassium channel) thallium flux, FluoZin2; at 10 µM; stronger effect = higher value; submaximal glutamate (EC20) added with thallium
# Metabotropic glutamate receptor 8 (Rattus norvegicus), sequence (P70579 whole entry, looked up): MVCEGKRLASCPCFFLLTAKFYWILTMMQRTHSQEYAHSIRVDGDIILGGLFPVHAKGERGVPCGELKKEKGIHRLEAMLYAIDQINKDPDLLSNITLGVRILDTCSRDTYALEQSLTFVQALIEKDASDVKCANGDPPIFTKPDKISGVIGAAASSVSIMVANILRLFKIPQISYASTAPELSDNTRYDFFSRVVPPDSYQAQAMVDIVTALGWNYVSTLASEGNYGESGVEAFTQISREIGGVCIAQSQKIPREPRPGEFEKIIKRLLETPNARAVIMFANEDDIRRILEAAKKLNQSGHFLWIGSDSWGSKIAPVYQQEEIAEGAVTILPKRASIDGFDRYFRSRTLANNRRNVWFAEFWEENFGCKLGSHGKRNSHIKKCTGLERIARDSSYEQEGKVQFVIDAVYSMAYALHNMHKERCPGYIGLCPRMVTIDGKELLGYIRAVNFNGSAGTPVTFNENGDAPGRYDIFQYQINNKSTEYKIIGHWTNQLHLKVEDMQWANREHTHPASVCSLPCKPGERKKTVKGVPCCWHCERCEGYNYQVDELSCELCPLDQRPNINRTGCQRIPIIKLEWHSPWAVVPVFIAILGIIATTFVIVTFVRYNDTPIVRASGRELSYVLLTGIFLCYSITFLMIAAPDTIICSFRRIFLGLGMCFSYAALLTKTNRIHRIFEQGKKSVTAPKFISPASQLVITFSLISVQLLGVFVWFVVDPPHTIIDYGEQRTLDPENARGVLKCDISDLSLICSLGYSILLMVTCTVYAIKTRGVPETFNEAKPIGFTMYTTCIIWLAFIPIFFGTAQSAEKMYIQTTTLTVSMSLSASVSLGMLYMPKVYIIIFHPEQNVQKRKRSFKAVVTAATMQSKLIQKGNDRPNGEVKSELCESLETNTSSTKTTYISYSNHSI
row,Compound,z-score
1,COc1cccc(C2=NN(C(=O)c3ccccc3)C(O)(C(F)(F)F)C2)c1 (configuration not stated),2.79
2,CCOc1ccc(N2CC(C(=O)Nc3ccccc3OC)CC2=O)cc1 (configuration not stated),1.1
3,CCn1c(C)cc(/C=C2/SC(=S)NC2=O)c1C,0.271
4,N#Cc1ccccc1NC(=O)c1ccccc1OCC(=O)Nc1ccc2c(c1)oc1ccccc12,-0.362
5,Cc1ccc(NC(=O)c2ccc(OC(=O)COc3ccc(Cl)cc3C)cc2)cc1,-0.069
6,COc1ccc(C)cc1NC(=O)CSc1nnc(-c2ccccn2)n1Cc1ccco1,0.359
7,COc1cccc(NC(=O)N(Cc2cc3cc(C)cc(C)c3[nH]c2=O)CC2COCCO2)c1 (configuration not stated),-0.438
8,Cc1c(C#N)c2ncn(CC#N)c(=O)c2n1-c1ccccc1,3.28 (active)
9,Fc1ccc(NC(=S)N/N=C/c2cccc(Br)c2)c(F)c1,3.61 (active)
10,COc1ccc(N2CCN(C(=S)Nc3cc(C)cc(C)c3)CC2)cc1,0.06
11,CCOc1ccc2c(c1)c(N=NC(=N)N)c(O)n2C,-0.224
12,Cc1ccc(-c2nn(C)c(=O)c3ccccc23)cc1CNS(C)(=O)=O,-0.0971
13,COc1ccc(/C=N/n2c(N)nc(-c3ccccc3)c2-c2ccccc2)cc1,-0.377
14,Cc1cc(NC(=O)c2ccc(N3C(=O)CCC3=O)cc2)no1,0.412
15,c1ccc(CN2CCOCC2)cc1,0.378
16,COc1cc(Nc2nc3ccccc3n3nnnc23)cc(OC)c1OC,-0.0435
17,CN1CCN(CC(=O)N2c3ccccc3C(C)(c3ccc(Cl)cc3)CC2(C)C)CC1 (configuration not stated),3.21 (active)
18,O=C(COc1ccccc1)NC(=S)Nc1ccc2c3c(cccc13)CC2,4.29 (active)
19,COC(=O)c1sc(Nc2ccccc2)nc1C,-0.75
20,COc1ccc(C2c3ccc4ccccc4c3Oc3ncn(CCN4CCOCC4)c(=N)c32)cc1 (configuration not stated),4.1 (active)
21,COc1cccc(C(=O)Nc2nnc(-c3cccs3)o2)c1,0.124
22,CC1(C)CC(=O)C2=C(C1)OC(N)=C(C#N)C21C(=O)N(CN2CCOCC2)c2ccccc21 (configuration not stated),-0.00502
23,CC1CCCCC12NC(=O)N(CC(=O)Nc1sc3c(c1C(N)=O)CCC3)C2=O (configuration not stated),0.0207

row,Compound,z-score
1,O=C(NCc1ccco1)c1cc(-c2ccc3c(c2)OCO3)on1,-0.862
2,COc1ccc(-c2nnc(SCC(=O)N3CCCC3)o2)cc1OC,0.322
3,CC(C)(C)NS(=O)(=O)c1ccc2c(c1)oc(=O)c1cc(S(=O)(=O)NC(C)(C)C)ccc12,-0.0322
4,S=c1nc[nH]c2c1sc1nc(-c3ccccc3)c3c(c12)CCCC3,7.83 (active)
5,Cc1ccc(S(=O)(=O)N2Cc3ccccc3CC2C(=O)Nc2ccc3c(c2)OCO3)cc1 (configuration not stated),-0.0374
6,CC(Oc1ccc(Cl)cc1Cl)C(=O)N/N=C1\CCCc2ccccc21 (configuration not stated),0.0705
7,COc1cccc(N(CC(=O)N/N=C(\C)c2cccs2)S(C)(=O)=O)c1,-0.154
8,O=C(c1scc2c1CCCC2)N1CCCCC1,-0.475
9,COc1ccc(CCN2C(=O)C(Oc3ccccc3)C2c2ccc3c(c2)OCO3)cc1 (configuration not stated),-0.146
10,COc1ccc(OCC(=O)Nc2ccc(N3CCOCC3)c(Cl)c2)cc1,-0.665
11,CC(=O)c1cccc(NC(=S)NC(=O)c2ccccc2)c1,1.63
12,CCOC(=O)N1CCN(C(=O)c2nc3ccccc3s2)CC1,2.8
13,CCc1ccc(N2CC(C(=O)Nc3ccc(C)c(S(=O)(=O)N4CCOCC4)c3)CC2=O)cc1 (configuration not stated),0.319
14,CCc1c(C)nc2ncnn2c1Nc1ccc(C(C)=O)cc1,0.0606
15,N#CCCN(C(=O)CSc1nc(-c2ccccc2)cn1N)c1ccc(F)cc1,-0.2
16,CC(=NC1CC1)c1c(-c2ccccc2)[nH]n(-c2nc3ccccc3s2)c1=O,-0.25
17,Cc1cc(NC(=O)C2C3C(=O)N(Cc4ccc(Cl)cc4)C(C(=O)NCc4ccccc4)C34C=CC2(C)O4)no1 (configuration not stated),0.193
18,N#CCCn1c(SCC(=O)Nc2ccc(N3CCOCC3)cc2)nc2ccccc21,2.51
19,CCNC(=S)N/N=C/c1ccco1,0.768
20,O=C(OCc1ccc([N+](=O)[O-])cc1)c1ccc(N2CCCC2)c([N+](=O)[O-])c1,0.344
21,CCOc1ccc2nc(/N=C/c3c(C)[nH]n(-c4ccc(C)cc4)c3=O)sc2c1,10.6 (active)
22,CCc1nc(N)c(C#N)c(-c2cccc3ccccc23)c1C,0.197
23,CC1CCC(n2c(=S)[nH]c3ccccc3c2=O)CC1 (configuration not stated),8.55 (active)

row,Compound,z-score
1,CCC(=O)Nc1nc2ccccc2n1CCN(CC)CC,-0.0953
2,CN(Cc1nc(-c2ccncc2)no1)S(=O)(=O)c1ccccc1,0.00952
3,CCc1ccccc1N1C(=O)c2ccccc2S1(=O)=O,-0.409
4,CCn1c(COc2ccccc2C)nc2ccccc21,-1.56
5,S=C(Nc1cccc(Cl)c1Cl)Nn1cnnc1,-0.236
6,O=C(Cn1cc2c(n1)CCCCC2)Nc1c(F)c(F)cc(F)c1F,0.762
7,COc1cc2nc(CN3C(=O)c4ccccc4C3=O)oc(=O)c2cc1OC,-0.733
8,CN(C)C(=O)C(=O)c1cccn1-c1ccccc1C#N,0.429
9,O=C(NCc1nc2ccccc2[nH]1)c1cccc(S(=O)(=O)N2CCOCC2)c1,0.567
10,COc1ccc(C(CCNCc2ccccc2)c2ccc(F)cc2)cc1 (configuration not stated),1.8
11,Cn1nnnc1SCC(=O)Nc1ccccc1C(=O)NC1CC1,0.311
12,Cc1cc(C2=NNC(=NCc3ccccc3)SC2)c(C)n1-c1c(C)n(C)n(-c2ccccc2)c1=O,-0.278
13,Cc1ccc(/C=N/n2c(-c3ccco3)n[nH]c2=S)s1,0.259
14,CCCC(=O)C1=C(O)C(C(=O)OC)C(C)(C)CC1=NC(C)(C)C (configuration not stated),-0.418
15,COCC(=O)Nc1cccc2ccccc12,0.3
16,O=C(CSc1cccc2cccc(Cl)c12)NCc1cccs1,3.5 (active)
17,COc1ccccc1OCC(O)Cn1c(=N)n(CCN2CCCCC2)c2ccccc21 (configuration not stated),-0.0021
18,CCOC(=O)CCc1c(C)c2ccc(OCC(=O)N(CC)CC)c(C)c2oc1=O,-0.0102
19,CCCCn1c(CN2CCN(c3ccc(F)cc3)CC2)nc2c1c(=O)n(C)c(=O)n2C,-0.751
20,N#CCc1ccc(C(=O)c2ccccc2)s1,-0.167
21,Cc1cccc(OCCn2c(=O)sc3ccccc32)c1,-0.343
22,Oc1c(/C=N/c2ncn[nH]2)ccc2ccccc12,0.0888
23,CC1CCCN(S(=O)(=O)c2ccc(C(=O)Nc3nnc(-c4ccccc4Cl)o3)cc2)C1 (configuration not stated),3.98 (active)

row,Compound,z-score
1,CCOc1cc2[nH]c(=S)n(CCN3CCC(C)CC3)c(=O)c2cc1OCC,0.809
2,CC1CN(Cc2cc(=O)[nH]c(C3CC3)n2)CC(C)O1 (configuration not stated),-0.155
3,CCC(CC)c1nnc(NC(=O)c2cc(-c3ccccc3)nc3ccccc23)s1,-0.847
4,CCOC(=O)c1ccc(NC(=O)Nc2ccc(OC)c(OC)c2)cc1,6.79 (active)
5,O=c1c(O)c(-c2cccs2)oc2ccccc12,17.2 (active)
6,Fc1ccc(-c2nnc3ccc(N4CCc5ccccc5C4)nn23)cc1,2.89
7,S=c1[nH]cc(-c2ccc(Cl)cc2)n1-c1ccccc1,1.94
8,COCCNC(=O)CN(C(=O)CCC(=O)Nc1cc(C)on1)c1cccc(C)c1C,-0.171
9,Cc1cc(C)cc(-n2c(SCC(=O)Nc3cccc(S(=O)(=O)NC4=NCCCCC4)c3)nc3ccccc3c2=O)c1,-0.139
10,CC1=C(C(=O)OCC2CCCO2)C(c2ccc(C)o2)C2=C(CC(c3ccc(F)cc3)CC2=O)N1 (configuration not stated),-3.31 (active)
11,COc1ccc2nc(N)sc2c1,0.0701
12,O=[N+]([O-])c1ccc2c(c1)C(N1CCOCC1)/C(=C/COc1ccc3ccccc3c1Br)O2 (configuration not stated),-0.0823
13,CC(OC(=O)C1=COCCO1)C(=O)Nc1ccc(Oc2ccccc2)cc1 (configuration not stated),0.0205
14,CCn1c(SCc2ccc([N+](=O)[O-])cc2)nnc1C(C)NC(=O)c1ccc(C)cc1 (configuration not stated),-0.256
15,CCSc1nnc(NC(=O)C(CC)(C(F)(F)F)C(F)(F)F)s1,-0.322
16,O=C(Nc1cccnc1)c1cc(-c2ccccc2)on1,-0.466
17,Cc1cc(C)nc(/N=C(\N)Nc2ccc(F)c([N+](=O)[O-])c2)n1,-0.14
18,Cc1cc(=O)[nH]c(-n2nc(C)c(Oc3ccccc3O)c2C)n1,-0.0623
19,CC12CC(NC(=O)N1c1cccc(C(=O)N3CCN(c4ccccc4)CC3)c1)c1ccccc1O2 (configuration not stated),-0.354
20,CCN(CC)CC(=O)Nc1ccc2c(c1)Nc1ccccc1CC2,2.49
21,Cc1noc(C)c1COc1cccc(C(=O)OCC(=O)NC(=O)c2ccc(OC(F)F)cc2)c1,-0.262
22,Cc1cc(C)nc(SCc2nnc(SCC(=O)NCc3ccco3)n2-c2ccccc2)n1,-0.73
23,CC1CCc2c(sc(N)c2C(=O)OC(C)C)C1 (configuration not stated),0.201

row,Compound,z-score
1,CCCc1cc(-c2n[nH]c(=S)n2CC(C)C)cs1,4.16 (active)
2,Cc1cc(C)c2nc(SC(C)C(=O)NCC(=O)Nc3ccc(F)c(F)c3F)cc(C)c2c1 (configuration not stated),7.48 (active)
3,Cc1ccccc1C(=O)Nc1ccccc1C(=O)NCc1ccccc1,-0.529
4,Cc1cc(NC(=O)CSc2nnc(-c3cccs3)n2N)no1,-0.647
5,COC(=O)c1ccc2c(=O)n(CC3CCCO3)c(=S)[nH]c2c1 (configuration not stated),7.72 (active)
6,Nc1ccc(Cl)c(-c2nc3ncccc3o2)c1,0.714
7,O=C(CSc1nnc2ccccn12)Nc1nsc(-c2ccccc2)n1,3.63 (active)
8,CCn1cc(C(=O)OCC(=O)c2cc(C)n(-c3ccccc3F)c2C)c(=O)c2ccc(C)nc21,-0.711
9,O=S(=O)(Nc1ccc(N2CCOCC2)cc1)c1ccc(Cl)s1,-0.104
10,CCOc1ccc(CNC(=O)CCn2c(=O)oc3ccccc32)cc1OC,0.903
11,CCN(CC)S(=O)(=O)c1ccc(N=Nc2c(C)[nH]n(C(N)=S)c2=O)cc1,0.608
12,O=C(NCc1ccco1)C1CCN(c2ccc(N3CCOCC3)nn2)CC1,0.321
13,COc1ccc(S(=O)(=O)CCC(=O)NCCc2cccc(C)c2)cc1,0.00176
14,O=C(CCN1C(=O)c2ccccc2C1=O)Nc1sc2c(c1C(=O)NCC1CCCO1)CCC2 (configuration not stated),-0.294
15,CSc1nc(-c2ccccc2)nc(N)c1C(C)=O,-0.0854
16,Cc1c(C(=O)O)cccc1-c1ccc(C=O)o1,0.12
17,O=c1ccc(/C=C/c2ccccc2)nn1Cc1ccc(Cl)cc1Cl,0.353
18,CC(c1ccco1)N(C(=O)c1ccccc1NS(=O)(=O)c1ccc(Cl)c([N+](=O)[O-])c1)c1ccccn1 (configuration not stated),0.843
19,Nc1cc(=O)[nH]c(SCc2cccc(Cl)c2)n1,-0.406
20,CC1Cc2ccccc2N1C(=O)Cc1cccs1 (configuration not stated),-0.395
